# Assay outcomes: PubChem, Bradner/Qi Labs at DFCI
# The full list was thinned out, with hits kept by preference.
# CBX7 AlphaScr: blocks human CBX7 binding to H3K27me3 peptide; O95931; AlphaScreen His6-CBX7 / biotin-H3K27me3 peptide binding; stronger effect = lower value; normalised signal (fraction of DMSO) (no concentration beside the values); 66,000 tested, 1.1% active; AID 1224903; in the data active = normalised signal below about 0.5
# Target sequence (O95931 whole entry, looked up): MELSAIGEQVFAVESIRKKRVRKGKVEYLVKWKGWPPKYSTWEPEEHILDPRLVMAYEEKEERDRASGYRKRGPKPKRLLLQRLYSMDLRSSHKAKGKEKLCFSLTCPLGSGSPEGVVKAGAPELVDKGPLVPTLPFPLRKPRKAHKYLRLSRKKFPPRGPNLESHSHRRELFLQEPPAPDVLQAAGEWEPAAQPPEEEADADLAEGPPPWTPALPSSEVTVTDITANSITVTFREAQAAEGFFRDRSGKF
# Active calls of the source: *; ! = a repeat was not active.
SMILES,CBX7 AlphaScr
COc1ccc(CNc2oc(COc3cccc(C)c3)nc2C#N)cc1,0.67
CC(=O)c1sc(NC(=O)c2ccc(S(=O)(=O)N3CCCCC3)cc2)nc1-c1ccccc1,1.2
Cc1nnc(NC(=O)c2ccc(S(=O)(=O)N3CCCc4ccccc43)cc2)o1,0.034*
CCC1Oc2ccc(C)cc2N(CC(=O)NC2CCCCC2C)C1=O (stereo not drawn),1.1
Cc1cccc(-c2cc(C(=O)NCc3ccncc3)c3ccccc3n2)c1,1
COc1ccc(-c2csc(Nc3ccc(S(N)(=O)=O)cc3)n2)cc1C,0.55
Cc1oc(-c2ccc(Cl)cc2)nc1CN1CCCC(C(=O)NCCC2=CCCCC2)C1 (stereo not drawn),0.99
CCOC(=O)c1ccc(NC(=O)C2CCCN(c3nc4ccc(OCC)cc4s3)C2)cc1 (stereo not drawn),1
CCCCc1ccc(Nc2nc3ccccc3nc2NS(=O)(=O)c2ccccc2)cc1,0.84
COc1ccc(-c2nnc(NC(=O)c3ccc(S(=O)(=O)N4CC(C)OC(C)C4)cc3)o2)cc1 (stereo not drawn),0.53
COC(=O)c1c[nH]n2c(NC3CCCCCC3)c(-c3ccc(F)cc3)nc12,0.45*
CCc1nnc(NC(=O)c2ccc(S(=O)(=O)N3CCCC(C)C3)cc2)o1 (stereo not drawn),0.64
CCCc1sc(Nc2cccc(OC)c2)nc1-c1ccc(Cl)c(Cl)c1,0.83
CCOC(=O)c1cnc2c(OC)cccc2c1N1CCC(Cc2ccccc2)CC1,0.42*
CCC1Oc2ccc(C)cc2N(CC(=O)NC2CCCC2)C1=O (stereo not drawn),1.1
O=C(CN1C(=O)CC(c2ccccc2)Sc2ccccc21)Nc1ccc(F)cc1 (stereo not drawn),1
O=C(NCc1cccnc1)c1nn2c(C(F)(F)F)cc(-c3ccc(F)cc3)nc2c1Cl,0.99
Cc1nc(Oc2ccc(F)cc2)c(C(=O)NCCc2ccccc2)c(C)c1Cl,1.1
Cc1ccc(Nc2c(-c3cccc(Br)c3)nc3cc(C)ccn23)cc1,0.79
Cc1ccccc1Nc1c(-c2c[nH]c3ccccc23)nc2ccc(Br)cn12,0.53
Cc1ccc(O)c(-c2cc(-c3ccc(F)cc3)n[nH]2)c1,0.92
COc1cc(OC)cc(OCC(O)Cn2cnc3cc(C)c(C)cc32)c1 (stereo not drawn),0.52
Cc1ccc(Nc2nc(-c3c(C)nc4sccn34)cs2)cc1,0.68
CC(=O)Nc1ccc(C(=O)NCCc2nc3ccccc3[nH]2)cc1,0.85
Cc1nc(N)sc1-c1csc(Nc2ccc(Cl)cc2)n1,0.38*
SMILES,CBX7 AlphaScr
CCCn1cnc2cc(NCc3ccccc3OC)ccc21,0.58
CCC(C)NC(=O)CN1C(=O)COc2ccc(C)cc21 (stereo not drawn),1.1
O=C(NC1CCCCC1)c1ccc2nc(-c3cccs3)c(-c3cccs3)nc2c1,1.1
CCOC(=O)C1CCN(S(=O)(=O)c2ccc3c(c2)CCC(=O)N3)CC1,1
CC(C)(C)c1ccc2c(c1)N(CC(=O)NCc1ccc3c(c1)OCO3)C(=O)CO2,1.1
CC(=O)Nc1ccc(NS(=O)(=O)c2cccc3cccnc23)cc1,1
O=C(NCCc1nc(-c2ccccc2)cs1)NC1(c2ccccc2)CC1,0.79
COc1ccc(CCNc2oc(COc3cccc(C)c3)nc2C#N)cc1OC,0.46*
COc1ccc(-c2cc(C(F)(F)F)nc(N3CCC(C)CC3)n2)cc1,1.9
COc1ccc(-c2csc(Nc3ccc4c(c3)OCO4)n2)cc1Br,0.33*!
Cc1ccc(CNC(=O)C2CCC(=O)N2C2CCCC2)cc1 (stereo not drawn),1
Cc1ccccc1Cn1c(CCCNC(=O)c2cccs2)nc2ccccc21,0.9
Cc1ccc(-n2ncc(C(=O)Nc3ccc(Cl)cc3)c2C2CCN(C(=O)OC(C)(C)C)CC2)cc1,0.97
CCc1nnc(NC(=O)c2ccc(S(=O)(=O)N3CCCCC3)cc2)o1,0.1*
CCCCc1ccc(NC(=O)CSc2nccn2-c2ccc(OC)cc2)cc1,0.81
Cc1ccc(Nc2nc(-c3ccc(I)cc3)cs2)cc1C,0.78
CCCCN(C)S(=O)(=O)c1ccc(C(=O)Nc2ccc(-c3nc4ccccc4[nH]3)cc2)cc1,0.94
Cc1ccc(C)c(-c2csc(Nc3ccc(S(=O)(=O)Nc4cc(C)on4)cc3)n2)c1,0.9
Cc1ccccc1OCc1nc(C#N)c(N2CCCCC2)o1,0.71
Cc1ccccc1-c1nc(CN2CCC(C(=O)NCCCOC(C)C)CC2)c(C)o1,0.84
COc1ccc(-c2nnc(Nc3cccc(O)c3)c3ccccc23)cc1,0.43*
CCOC(=O)c1[nH]cnc1C(=O)Nc1ccccn1,0.19*
CCOC(=O)c1c(C)n(-c2ccc(N(CC)CC)cc2)c2c1cc(O)c1ccccc12,0.91
COC(=O)c1c[nH]n2c(NCCc3ccccc3)c(-c3ccc(F)cc3)nc12,0.89
COc1ccc(CCNc2nc(-c3sc(N)nc3C)cs2)cc1OC,0.35*
SMILES,CBX7 AlphaScr
COc1cccc(Nc2nc(-c3ccc(C)cc3)cs2)c1,0.67
O=C(NC1CCCC1)c1csc2c1CCCCC2,1.1
O=C(Nc1nc(-c2ccccc2)c(C(=O)c2ccccc2)s1)c1ccc(F)cc1,0.93
CCCC(=O)NC(c1ccccc1)c1cc(Cl)c2cccnc2c1O (stereo not drawn),0.63
Cc1cccc(NCC(O)Cn2c(C)c(C)c3ccccc32)c1 (stereo not drawn),0.47*
Clc1ccc(-c2nc(-c3ccccc3)c(-c3ccccc3)[nH]2)cc1Cl,0.92
Cc1c(C)n(CC(O)CNCc2ccccc2)c2ccccc12 (stereo not drawn),0.82
N#Cc1c(NC(=O)c2cc(-c3cccc(O)c3)on2)sc2c1CCCC2,1
Cc1cccc(NC(=O)C2CCN(c3nc4ccccc4[nH]3)CC2)n1,1
CCOC(=O)c1[nH]c2c(c1C)C(=O)CC(c1ccccc1)C2 (stereo not drawn),1
COc1cc(CNc2ccc(-c3nc4ccccc4s3)cc2)ccc1OCC(=O)N1CCOCC1,1.2
Cc1ccc(C(=O)Nc2ccccc2)cc1S(=O)(=O)N1CCOCC1,1
CCCCN(CC)CCNS(=O)(=O)c1ccc2c(c1)CCN2C(=O)CC,1.1
CCOc1ccc(-c2nnc(Nc3cccc(O)c3)c3ccccc23)cc1,0.49*
CCCCn1cnc2cc(NCc3ccccc3Cl)ccc21,0.22*
Cc1oc(-c2ccc(Cl)cc2)nc1CN1CCC(C(=O)NCCN2CCCC2)CC1,1.1
CCOc1ccc(-n2c(CCC(=O)O)ccc2-c2cccs2)cc1,0.78
Fc1ccc(Nc2c(-c3ccccn3)nc3ccccn23)cc1,0.059*
COc1ccc(CN(C(=O)c2ccc(Br)cc2)C2CCS(=O)(=O)C2)cc1 (stereo not drawn),0.99
Cn1c(C(=O)NCCCN2CCCC2)cc2sc(Cl)cc21,1
CCCCC(CC)CNC(=O)c1cnn2c(C)c(Cc3ccc(C)cc3)c(C)nc12 (stereo not drawn),0.95
COc1ccc(N2CCN(c3oc(COc4ccc(F)cc4)nc3C#N)CC2)cc1,0.55
CC(C)(CC(N)=O)CC1=NS(=O)(=O)c2ccccc2N1,0.9
COc1ccc(Nc2nc(-c3sc(NC(C)=O)nc3C)cs2)cc1,0.74
COc1cc2[nH]c(=O)n(CCCCCC(=O)N3CCC(C(N)=O)CC3)c(=O)c2cc1OC,1.1
COc1ccccc1CNc1nc(-c2ccccc2F)nc2ccccc12,0.32*
Fc1cccc(-c2nc3cc(C(F)(F)F)cc(Br)c3nc2-c2cccc(F)c2)c1,0.76
COc1cccc(C2(c3cccc(OC)c3)CC2C(=O)Nc2ccc(Br)cc2)c1 (stereo not drawn),1.1
O=S(=O)(c1ccc(F)cc1)N(CCCN1CCOCC1)Cc1cccs1,0.85
